# Measured values as given in PubChem BioAssay (NCI).
# This is part of a sample that, as a whole, favours compounds with a hit. Of some 83,000 tested, about 20% had one in any assay.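 Growth was measured after 48 h exposure to one concentration of compound in 96-well plates. Values under 10 count as active.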 Unmarked numbers belong to inactive results. Active and inactive are the calls of the source.
# Tests used:
# Assay in all cases: NCI-60 one-dose screen, 48 h (100 = growth as untreated, 0 = no growth, -100 = all killed)
# Conditions in all cases: 10 µM unless noted
# NCI-H23 lung = system: NCI-H23 lung
# NCI-H226 lung = system: NCI-H226 lung
# NCI-H322M lung = system: NCI-H322M lung
# HOP-62 NSCLC = system: HOP-62 NSCLC
# NCI-H460 lung = system: NCI-H460 lung
# HOP-92 NSCLC = system: HOP-92 NSCLC
# NCI-H522 lung = system: NCI-H522 lung
# A549/ATCC NSCLC = system: A549/ATCC NSCLC
# 786-0 renal = system: 786-0 renal
# COLO 205 colon = system: COLO 205 colon
Structure (SMILES),growth (NCI-H23 lung),growth (NCI-H226 lung),growth (NCI-H322M lung),growth (HOP-62 NSCLC) [%],growth (NCI-H460 lung),growth (HOP-92 NSCLC),growth (NCI-H522 lung),growth (A549/ATCC NSCLC),growth (786-0 renal),growth (COLO 205 colon)
CCCCNC(=O)Oc1ccc(/C(=C(\C)c2ccc(Cl)cc2)c2ccc(OCCN(CC)CC)cc2)cc1,85.6%,103%,87.9%,74.3,72.6%,67.2%,98.4%,61.6%,59.2%,63.3%
O=C(N/N=C/c1c(Cl)cccc1Cl)c1ccc(C(F)(F)F)nc1Nc1cccc(C(F)(F)F)c1,-10.6% (active),14.2%,1.62% (active),28.2,7.11% (active),7.35% (active),-3.43% (active),18.6%,8.61% (active),-15.4% (active)
Nc1nc(-c2cccc3ccccc23)cc2ccccc12,11.1%,-7.36% (active),46.5%,13.7,0.0786% (active),19%,-34.3% (active),28.7%,20.9%,-18.4% (active)
COc1ccc(OC)c(/C=C/C(=O)N/N=C/c2ccccc2)c1,65.1%,86.6%,79.6%,67.3,13.5%,76.6%,-15.3% (active),48.4%,54.3%,42.8%
CC1Cc2c(ncn3c(-c4ccc(F)cc4)nnc23)N(C)c2ccccc21 (stereo not given),73.4%,33.2%,2.19% (active),59.5,5% (active),35.9%,63%,16.3%,29.9%,43.6%
Cc1nc2cnc(N)c(C#Cc3cncc(C(=O)Nc4ccc(CN5CCN(C)CC5)c(C(F)(F)F)c4)c3)c2nc1C,-9.47% (active),3.74% (active),-5.35% (active),11.9,4.26% (active),-39% (active),4.74% (active),2.19% (active),35%,-17.5% (active)
CCCCC1CCCC12NC(=O)NC2=O (stereo not given),99.3%,88.5%,98.3%,99.3,117%,93.6%,106%,117%,105%,120%
COc1cc(CCC[P+](c2ccccc2)(c2ccccc2)c2ccccc2)c(OC)c2c1OCO2,19.3%,55.3%,85.3%,18.9,31.8%,11.3%,6.02% (active),43.7%,31.2%,-35.6% (active)
CC1Cc2ccccc2N1NC(=O)c1ccc(Cl)c(S(N)(=O)=O)c1 (stereo not given),96.8%,97.8%,95.2%,95.8,111%,44.9%,88%,107%,96.6%,108%
CCOC(=O)Nc1ccc(-c2nc(-c3cccc(OCCN4CCOCC4)c3)c(-c3ccnc(Br)c3)[nH]2)cc1,47.3%,56.3%,58%,50.8,54.1%,54.1%,52%,54.2%,-5.12% (active),48.2%
NC[C@@H]1O[C@H](O[C@@H]2[C@@H](CO)OC(O[C@@H]3[C@@H](O)[C@H](N)C[C@H](N)[C@H]3OC3O[C@H](CN)[C@@H](O)[C@H](O)[C@H]3N)[C@@H]2O)[C@H](N)[C@@H](O)[C@@H]1O (stereo not given in full),100%,109%,120%,115,105%,125%,111%,105%,101%,115%
O=CN1N=C(c2ccc(Nc3ccnc4cc(Cl)ccc34)cc2)CC1c1ccccc1 (stereo not given),48%,65.3%,81.3%,49.8,44.4%,16.3%,2.53% (active),37.6%,31.4%,55.2%
CN1CCN(c2ccc(-c3cc4c(Nc5ccc(F)c(Cl)c5)ncnn4c3)cn2)CC1,102%,97.7%,74.7%,106,16.1%,107%,98.6%,85.2%,100%,105%
